Compound activity: PubChem, National Center for Advancing Translational Sciences (NCATS)
Sm TGR block: qHTS Assay for the Inhibitors of Schistosoma Mansoni Peroxiredoxins; Schistosoma mansoni thioredoxin glutathione reductase (TGR), Q962Y6; purified TGR, DTNB reduction, TNB absorbance 405 nm; Potency, µM (top dose mostly 114 µM), actives largely listed as inhibitors; 3% of 360,000 active; AID 485364, 2010; active = well fitted inhibition curve with a large enough effect; inconclusive = small, poorly fitted or top-dose-only effect; inactive = no such curve, though single readings can be large or run the other way; also: nearly all actives have a fitted effect of over 60% in size
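TGR 20 nM + NADPH 100 uM (dispensed conc.), cpd preinc 15 min RT; start with NADPH (500 uM addition) then DTNB (15 mM addition). Kinetic TNB absorbance, 405 nm filter. Four-parameter Hill fit across titration.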
FMDV antiviral: High Throughput Screening for Foot and Mouth Disease Virus Antivirals; 1.2% of 410,000 active; AID 1159524, 2015; FMDV antiviral cell-based qHTS; Potency, µM (top dose mostly 57.9 µM), actives largely listed as inhibitors; calls by dose curve; tested in HEK293T cells; also: read-out not given here; nearly all actives have a fitted effect of over 45% in size
Shiga inhibitor: A qHTS for Small Molecule Inhibitors of Shiga Toxin; Vero cells, Shiga toxin protein synthesis inhibition reporter; inhibition, % at 38.7 µM; 9.2% of 290,000 active; AID 2315, 2010; in the data active = inhibition mostly above about 28%, no sharp cut-off; inactive = mostly below about 43%
Cycloheximide cs: Cycloheximide Counterscreen for Small Molecule Inhibitors of Shiga Toxin. cell reporter, cycloheximide protein synthesis inhibition counterscreen. max response, %. 12% of 300,000 active. AID 2314, 2010; in the data active = max response mostly above about 13%, no sharp cut-off; inactive = mostly below about 14%; also: read at 38.3 µM for the half of the compounds with a filed dose
Large screens that a line does not name were inactive. Sampled rows, rich in hits. Any-hit rate of the full collection: about 12%.

Cc1cc(=O)n2[nH]c(-c3ccc(F)cc3)cc2n1	Shiga inhibitor 51.0, Cycloheximide cs 25.0
Cc1cccc(C(=O)Nc2ccc(C)c(OC(=O)c3cccc(C)c3)c2)c1	Shiga inhibitor 192.8, Cycloheximide cs 56.0 (no result: FMDV antiviral)
O=C(c1ccc(-c2ccccc2)cc1)C1CCCN(C(=O)Cn2cncn2)C1 (stereo not given)	none
CCNC(=S)Nc1cccc(S(=O)(=O)Nc2ccccc2OC)c1	Sm TGR block 1.8µM
CCc1ccc(NC(=O)C(C)n2nnc3sc(-c4ccccc4)cc3c2=O)cc1 (stereo not given)	none (no result: Shiga inhibitor, Cycloheximide cs)
O=C(c1cccc(Br)c1)N1CCCc2ccccc21	none
CN(C)CCNc1oc(-c2ccccc2F)nc1C#N	none
Cc1ccc(NC(=O)c2cc3c(s2)CCCC3)cc1	Shiga inhibitor 104, Cycloheximide cs 54
COc1ccc(-c2noc(-c3ccccc3-c3ccccc3)n2)cc1	none
CC1=C(c2ccc(C(C)C)cc2)S(=O)(=O)N=C1N1CCC(C(=O)NCCc2ccco2)CC1	none (no result: Shiga inhibitor, Cycloheximide cs)
O=C(Nc1cccc(Cl)c1)c1cnc2sc(N3CCCC3)nn2c1=O	FMDV antiviral inconclusive (no result: Shiga inhibitor, Cycloheximide cs)
CC1CCc2c(sc3nc(-c4cc5cc(Br)ccc5oc4=O)[nH]c(=O)c23)C1 (stereo not given)	none (no result: Shiga inhibitor, Cycloheximide cs)
CCOc1ccccc1CNC(=O)CN(c1ccc(C)cc1)S(=O)(=O)N(C)C	none (no result: Shiga inhibitor, Cycloheximide cs)
c1ccc(-n2nnc(-c3cccnc3)n2)cc1	Shiga inhibitor 44, Cycloheximide cs 41
O=C(N/N=C/c1cccc([N+](=O)[O-])c1)c1ccccc1-n1cccc1	Shiga inhibitor 27.9
CCN(c1cccc(C)c1)S(=O)(=O)c1cc2c(cc1C)n(C)c(=O)c(=O)n2C	none (no result: Shiga inhibitor, Cycloheximide cs)
O=C(N/N=C/c1ccncc1)c1ccc(NC(=O)c2ccc(Cl)cc2)cc1	none
Cc1ccc(C)c(S(=O)(=O)c2nnn3c2nc(N2CCCCC2)c2sccc23)c1	none (no result: Shiga inhibitor, Cycloheximide cs)
CCCCC(=O)c1ccc(OC(=O)c2ccc([N+](=O)[O-])cc2)cc1	none (no result: Sm TGR block, Shiga inhibitor, Cycloheximide cs)
O=C(CCc1nc2cccnc2n1-c1ccccc1)Nc1ccc(Cl)c(Cl)c1	FMDV antiviral inconclusive (no result: Shiga inhibitor, Cycloheximide cs)
CCOC(=O)c1ccc(N=Cc2nc(-c3ccccc3)oc2OC(C)=O)cc1	Sm TGR block inconclusive
O=C(c1ccc(Cl)c([N+](=O)[O-])c1)N1CCCc2ccccc21	Shiga inhibitor 39, Cycloheximide cs 34
O=C(/C=C/c1ccccc1)/C=C/c1ccccc1	Sm TGR block 25µM, FMDV antiviral inconclusive, Shiga inhibitor 134, Cycloheximide cs 50
Cc1cccnc1NC(=O)c1ccc2c(c1)OCO2	none (no result: Shiga inhibitor, Cycloheximide cs)
O=C(NNC(=O)c1csc(-c2cccnc2)n1)c1ccccc1	Cycloheximide cs 30
CC(C)(C)NC(=O)CSc1nc2ccc(NC(=O)CSc3nnc(N)s3)cc2s1	FMDV antiviral 28µM
COc1cc(-c2nc(C)cnc2C)cc2c1OCCN(C(=O)Cc1cc(OC)c(OC)c(OC)c1)C2	none (no result: Sm TGR block, Shiga inhibitor, Cycloheximide cs)
COc1cc(C[C@@H]2C(=O)OC[C@H]2Cc2ccc(OC)c(OC)c2)ccc1O	FMDV antiviral 20µM (no result: Shiga inhibitor, Cycloheximide cs)
O=C(CCCc1ccccc1)Nc1cccc([N+](=O)[O-])c1	Cycloheximide cs 44 (no result: Shiga inhibitor)
O=C(CCc1ccc(S(=O)(=O)NC2CCCCC2)cc1)NCc1ccccn1	Sm TGR block 35µM, Shiga inhibitor 98, Cycloheximide cs 44
CCCCC[C@H](O)/C=C/C=C\C=C\C=C\[C@@H](O)[C@@H](O)CCCC(=O)O	none (no result: Sm TGR block, Shiga inhibitor, Cycloheximide cs)
COc1ccc(-c2noc(COc3cc(C)c(Br)c(C)c3)n2)cc1OC	none (no result: Shiga inhibitor, Cycloheximide cs)
CCN(CC)C(=O)CSc1nc(-c2ccccc2F)nc2c1Cc1c(CO)cnc(C)c1O2	none (no result: Shiga inhibitor, Cycloheximide cs)
CCOc1ccc(NC(=O)[C@@H](c2ccccc2)N2Cc3ccccc3C2=O)cc1	none (no result: Shiga inhibitor, Cycloheximide cs)
Cc1ccc(-c2nc(C#N)c(NCc3ccco3)o2)cc1	Shiga inhibitor 89, Cycloheximide cs 54
O=C1Nc2ccccc2Sc2ccccc21	none (no result: Sm TGR block)
O=C(NCc1cccc(Cl)c1)c1ccc2c(c1)OCO2	Cycloheximide cs 21
Cc1ccc(NC(=O)CNCc2cccs2)c(Br)c1	Shiga inhibitor 67, Cycloheximide cs 35
C/C(=N\NC(=O)c1ccc(COc2ccccc2)cc1)c1ccncc1	none
Cc1c(C(=O)Nc2ccccn2)sc2nc3n(c(=O)c12)CCC3	Shiga inhibitor 77, Cycloheximide cs 43
NS(=O)(=O)c1cccc(NC(=O)CCSc2ccc(Cl)cc2)c1	Sm TGR block 18µM
Cc1cc(=O)n2[nH]c(-c3ccc(Cl)cc3)cc2n1	Shiga inhibitor 81.7, Cycloheximide cs 35.6
COc1ccc(-c2cc(C(=O)OCC(=O)N(C)C3CCS(=O)(=O)C3)c3ccccc3n2)cc1OC (stereo not given)	Cycloheximide cs 17
COc1ccc(C(=O)CSc2nc(N)nc(SC)c2C#N)cc1	none
Fc1ccc(-c2nnc(-c3ccc(F)cc3)o2)cc1	Cycloheximide cs 28
O=C(CCN1CCc2ccccc2CC1)c1ccc2c(c1)OCCO2	Sm TGR block 0.35µM
COc1cc(OC)cc(C(=O)NC(C)c2cnn(-c3ccccc3C)c2C)c1 (stereo not given)	none (no result: Sm TGR block)
CN(C)S(=O)(=O)c1cccc(C(=O)C2=C3SC=C(c4ccccc4)N3CC2)c1	Sm TGR block 4.47µM
COCCCNc1ncnc2sc(C(=O)N3CCOCC3)c(C)c12	none (no result: Sm TGR block, Shiga inhibitor, Cycloheximide cs)
COc1ccc(C2C=C(c3ccc(C)cc3)Nc3ncnn32)cc1 (stereo not given)	Sm TGR block 28.2µM
C(=N\n1cnnc1)/c1ccc2ncccc2c1	none
O=C(/C=C/c1ccc2c(c1)OCO2)c1c(O)n(CCc2ccccc2)c(=O)[nH]c1=O	FMDV antiviral 12.6µM
Cn1nc(C(=O)NCc2ccco2)c2ccccc2c1=O	none
CC(=O)Nc1ccc(Nc2nc3ccc(C)cc3n3nnnc23)cc1	none (no result: Shiga inhibitor, Cycloheximide cs)
O=C(CS(=O)(=O)c1cccc2nsnc12)NCc1ccccc1	none (no result: Shiga inhibitor, Cycloheximide cs)
O=C(NCc1ccncc1)C(=O)Nc1nc2ccccc2s1	Shiga inhibitor 52, Cycloheximide cs 42
O=C(CN1CCN(C(C(=O)Nc2cc(C(F)(F)F)ccc2Cl)c2ccccc2)CC1)NC1CC1 (stereo not given)	FMDV antiviral 40µM (no result: Sm TGR block, Shiga inhibitor, Cycloheximide cs)
Cc1cc2ncn(/N=C/c3ccc4c(c3)OCO4)c2cc1C	Shiga inhibitor 76, Cycloheximide cs 18
Cc1ccc(NC(=S)N=Nc2c(O)[nH]c3ccccc23)cc1	Shiga inhibitor 53, Cycloheximide cs 22
COc1cccc(C2(CC(=O)N3CCN(c4ccccn4)CC3)CC(=O)N(C3CCCC3)C2=O)c1 (stereo not given)	none (no result: Sm TGR block, Shiga inhibitor, Cycloheximide cs)
Cc1cc(/C=N/NC(=O)c2ccc(O)cc2)c(C)n1CC(C)C	Shiga inhibitor 82.0, Cycloheximide cs 47.8
